This passage reports growth results from PubChem BioAssay (NCI).

Molecules are shown by their SMILES. The panel holds about 83,000 compounds, 20% with a hit somewhere; the sample as a whole holds those more often.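 Compound tested at a single concentration for 48 hours in 96-well plates; a percent growth value below 10 was scored as active.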 Unmarked numbers belong to inactive results. Activity calls are given as the source filed them.

Among the test systems are EKVX NSCLC; SN12C renal; UO-31 renal; TK-10 renal; ACHN renal; CAKI-1 renal; A498 renal; MOLT-4 leukemia; SR leukemia; RPMI-8226 leukemia; OVCAR-8 ovarian; OVCAR-5 ovarian; OVCAR-4 ovarian; SK-OV-3 ovarian; IGROV1 ovarian; OVCAR-3 ovarian; HS 578T breast; NCI/ADR-RES ovarian; SK-MEL-2 melanoma; CCRF-CEM leukemia.
What all share (experiment): NCI-60 one-dose screen, 48 h (100 = growth as untreated, 0 = no growth, -100 = all killed)
Holding throughout (details): 10 µM unless noted

With `COc1cccc(/C=N/NC(=O)c2ccccc2Nc2ccnc(C(F)(F)F)c2)c1O`, the growth was 10.5% in the experiment with EKVX NSCLC; 21.2% with SN12C renal; 7.6% (active) with UO-31 renal; 28.7% with TK-10 renal; 5.22% (active) in the experiment on ACHN renal; -2.16% (active) with CAKI-1 renal. Also, the growth in the experiment with A498 renal is -13% (active); with MOLT-4 leukemia it was 34.1%; in the experiment on SR leukemia it was 30.3%; with RPMI-8226 leukemia it was -18.8% (active); with OVCAR-8 ovarian, 19.7%; in the experiment on OVCAR-5 ovarian it was 20.7%. In addition, the growth with OVCAR-4 ovarian is 27.9%; with SK-OV-3 ovarian, 8.06% (active); in the experiment with IGROV1 ovarian it was 4.92% (active); in the experiment on OVCAR-3 ovarian, 43.2%; with HS 578T breast, 44.9%; with NCI/ADR-RES ovarian, 6.84% (active).

Regarding `CC(=O)Oc1ccc(Cl)cc1CN(C(C)=O)C1CCCCC1`, the growth with SK-MEL-2 melanoma is 112%; with UO-31 renal it was 90.5%; in the experiment with TK-10 renal, 110%; with ACHN renal it was 102%; with CCRF-CEM leukemia it was 87.9%; with MOLT-4 leukemia it was 85.9%. Moreover, the growth is 92.9% in the experiment with SR leukemia; 84% in the experiment on RPMI-8226 leukemia; 97.1% in the experiment with OVCAR-8 ovarian; 103% in the experiment with OVCAR-5 ovarian; 119% with OVCAR-4 ovarian; 99.7% with SK-OV-3 ovarian. The growth is 98.2% in the experiment on IGROV1 ovarian, 114% in the experiment with OVCAR-3 ovarian, 104% in the experiment with HS 578T breast and 110% in the experiment on NCI/ADR-RES ovarian.

Take `CN1CCN(c2ccc(Nc3c4ccccc4nc4ccccc34)cc2)CC1`: the growth was 106% in the experiment on SK-MEL-2 melanoma; 102% in the experiment with SN12C renal; 97.5% in the experiment with UO-31 renal; 102% in the experiment on TK-10 renal; 102% with ACHN renal; 107% in the experiment on CAKI-1 renal. Moreover, the growth with A498 renal is 112%; in the experiment on CCRF-CEM leukemia it was 105%; in the experiment on MOLT-4 leukemia, 97.5%; in the experiment with SR leukemia, 103%; with RPMI-8226 leukemia, 121%; in the experiment with OVCAR-8 ovarian, 100%. Besides, the growth with OVCAR-4 ovarian is 103%; in the experiment with SK-OV-3 ovarian it was 112%; in the experiment on IGROV1 ovarian it was 111%; in the experiment with OVCAR-3 ovarian it was 110%; in the experiment on HS 578T breast it was 117%.

Turning to `FC(F)(F)c1nc2c(NCc3ccc(-c4ccccc4)cc3)cccc2[nH]1`, the growth in the experiment on SN12C renal is 88.4%; in the experiment on UO-31 renal it was 57.5%; in the experiment with ACHN renal it was 81.6%; in the experiment with CAKI-1 renal, 73.7%; with A498 renal it was 48.7%; in the experiment with CCRF-CEM leukemia it was 44.8%. In addition, the growth in the experiment on MOLT-4 leukemia was 9% (active); in the experiment on SR leukemia it was 7.78% (active); with RPMI-8226 leukemia it was 45%; with OVCAR-8 ovarian it was 77.2%; with OVCAR-5 ovarian it was 96.1%; in the experiment on SK-OV-3 ovarian, 89.1%. The growth in the experiment on IGROV1 ovarian is 85.8%; in the experiment on OVCAR-3 ovarian, 64.9%; in the experiment on HS 578T breast it was 71.7%; in the experiment on NCI/ADR-RES ovarian, 81%.

In the case of `O=C(Cn1cccc(Nc2ccccc2)c1=O)Nc1ccccc1`, the growth in the experiment with SK-MEL-2 melanoma is 121%; in the experiment on SN12C renal it was 104%; with UO-31 renal it was 91.6%; in the experiment on TK-10 renal, 107%; with ACHN renal, 103%; in the experiment with CAKI-1 renal, 97.6%. The growth in the experiment on A498 renal was 65.6%; with CCRF-CEM leukemia, 105%; with MOLT-4 leukemia, 110%; with SR leukemia, 104%; in the experiment on RPMI-8226 leukemia, 100%; in the experiment with OVCAR-8 ovarian, 102%. Also, the growth is 90.1% with OVCAR-5 ovarian; 102% with OVCAR-4 ovarian; 104% in the experiment with SK-OV-3 ovarian; 119% in the experiment on IGROV1 ovarian; 115% with OVCAR-3 ovarian; 102% in the experiment with HS 578T breast.

On to `O=C(CCCCC(=O)N/N=C\c1ccccc1O)N/N=C\c1ccccc1O`, for which the growth in the experiment with SK-MEL-2 melanoma was 75.6%; in the experiment on SN12C renal, 47.4%; with UO-31 renal, 19.3%; in the experiment on TK-10 renal it was 40.5%; with ACHN renal, 13.2%; with CAKI-1 renal it was 14.7%. The growth in the experiment on CCRF-CEM leukemia is 18.1%; in the experiment on SR leukemia it was 19.7%; in the experiment on RPMI-8226 leukemia it was 50.2%; in the experiment on OVCAR-8 ovarian, 41.7%; with OVCAR-5 ovarian it was 59%; in the experiment with OVCAR-4 ovarian, 70.3%. Besides, the growth is 40.3% in the experiment with SK-OV-3 ovarian, 27.2% with IGROV1 ovarian, 71% in the experiment on HS 578T breast and 41.6% in the experiment on NCI/ADR-RES ovarian.

On to `Cn1ncc2c(=O)nc3c(-c4ccccc4)n[nH]n3c21`, for which the growth in the experiment on SK-MEL-2 melanoma was 112%; with SN12C renal, 99.5%; in the experiment with UO-31 renal, 97.1%; in the experiment on TK-10 renal, 99.5%; in the experiment on ACHN renal, 116%; in the experiment with A498 renal, 112%. Besides, the growth is 127% with CCRF-CEM leukemia; 99.6% with MOLT-4 leukemia; 113% in the experiment with SR leukemia; 123% with RPMI-8226 leukemia; 99.8% with OVCAR-8 ovarian; 109% in the experiment with OVCAR-5 ovarian. The growth with OVCAR-4 ovarian is 100%; with SK-OV-3 ovarian, 103%; with OVCAR-3 ovarian it was 95.4%; in the experiment with HS 578T breast it was 108%; in the experiment on NCI/ADR-RES ovarian it was 105%.

Regarding `COc1cc(-c2nc3ccccc3[nH]2)ccc1OCC(=O)N=Nc1c(O)[nH]c2ccc(Cl)cc12`, the growth in the experiment with SK-MEL-2 melanoma was -47.4% (active); in the experiment with SN12C renal it was -73.4% (active); with UO-31 renal, 104%; in the experiment on TK-10 renal, -7.25% (active); in the experiment on ACHN renal, 31.4%; in the experiment on CAKI-1 renal it was -66.4% (active). For the same compound, the growth was 81.8% in the experiment with A498 renal; -46.7% (active) in the experiment on CCRF-CEM leukemia; -45.1% (active) in the experiment on MOLT-4 leukemia; -26.4% (active) with SR leukemia; -39.4% (active) in the experiment with RPMI-8226 leukemia; -70.4% (active) with OVCAR-8 ovarian. The growth was -26.4% (active) in the experiment with OVCAR-5 ovarian; -92.6% (active) with OVCAR-4 ovarian; -53.1% (active) in the experiment on IGROV1 ovarian; -97.7% (active) in the experiment on OVCAR-3 ovarian; -60% (active) in the experiment on HS 578T breast; 89.7% in the experiment on NCI/ADR-RES ovarian.

On to `COc1ccc(Nc2cc(C)nc(N3CCN(c4ccnc5cc(Cl)ccc45)CC3)n2)cc1`, for which the growth in the experiment with SK-MEL-2 melanoma is 48%; in the experiment with SN12C renal, 40.9%; in the experiment with UO-31 renal it was -0.534% (active); in the experiment on TK-10 renal it was 46.8%; with ACHN renal, 41.5%; in the experiment with CAKI-1 renal it was 35.1%. For the same compound, the growth in the experiment on A498 renal is -1.56% (active); in the experiment on CCRF-CEM leukemia, 16%; in the experiment with MOLT-4 leukemia it was 11.1%; in the experiment on SR leukemia it was -4.15% (active); with RPMI-8226 leukemia, 16.2%; with OVCAR-8 ovarian, 53.6%. Further, the growth in the experiment with OVCAR-5 ovarian was 73.4%; in the experiment on OVCAR-4 ovarian, 36.6%; in the experiment with SK-OV-3 ovarian, 51%; in the experiment with IGROV1 ovarian it was -11% (active); in the experiment with OVCAR-3 ovarian, 6.63% (active); with HS 578T breast, 71.1%.

In the case of `N#Cc1cnn(-c2nc3c(Cl)cccc3s2)c1N`, the growth with SN12C renal was 88.5%; with UO-31 renal, 83.2%; in the experiment with TK-10 renal it was 92.7%; in the experiment with ACHN renal, 67.4%; in the experiment with CAKI-1 renal, 82.8%; in the experiment with A498 renal it was 97.1%. Also, the growth in the experiment on CCRF-CEM leukemia was 91.1%; in the experiment on MOLT-4 leukemia it was 92.4%; in the experiment on SR leukemia, 89.9%; in the experiment on RPMI-8226 leukemia, 95.7%; with OVCAR-8 ovarian, 80.8%; in the experiment with OVCAR-5 ovarian it was 108%. In addition, the growth with OVCAR-4 ovarian was -4.16% (active); in the experiment with SK-OV-3 ovarian it was 78.1%; with IGROV1 ovarian it was 84%; in the experiment with OVCAR-3 ovarian, 98.1%; with HS 578T breast, 84.2%; with NCI/ADR-RES ovarian, 82%.

`C=CCSSC1N=CNc2nc[nH]c21` (centres undefined): the growth was 93.8% with EKVX NSCLC; 72.9% in the experiment with SN12C renal; 35.7% with UO-31 renal; 29.5% with TK-10 renal; 42.6% with ACHN renal; 9.26% (active) in the experiment on CAKI-1 renal. For the same compound, the growth in the experiment on A498 renal is 50.1%; in the experiment with MOLT-4 leukemia, 34.9%; in the experiment with SR leukemia, 13%; with RPMI-8226 leukemia it was -15.1% (active); with OVCAR-8 ovarian, 22.6%; with OVCAR-5 ovarian, 42.7%. Besides, the growth in the experiment with OVCAR-4 ovarian was 34.4%; in the experiment on SK-OV-3 ovarian it was 8.8% (active); in the experiment on IGROV1 ovarian, 64.5%; in the experiment on OVCAR-3 ovarian it was 32.3%; with HS 578T breast it was 54.5%; in the experiment on NCI/ADR-RES ovarian it was 26.5%.

For the compound `Cc1cc(N2CCN(c3ccnc4cc(Cl)ccc34)CC2)nc(NC2CCCCC2)n1`, the growth with SK-MEL-2 melanoma was 33.1%; with SN12C renal it was 47.2%; with UO-31 renal, 6.25% (active); in the experiment on TK-10 renal, 48.8%; with ACHN renal it was 40.6%; in the experiment with CAKI-1 renal, 37.7%. The growth in the experiment with A498 renal was -2.63% (active); with CCRF-CEM leukemia, 1.71% (active); in the experiment on SR leukemia it was -24% (active); in the experiment on RPMI-8226 leukemia, -37.5% (active); with OVCAR-8 ovarian, 60.3%; in the experiment on OVCAR-5 ovarian, 66.8%. The growth was 33.2% in the experiment on OVCAR-4 ovarian; 56.3% with SK-OV-3 ovarian; 18.6% in the experiment on IGROV1 ovarian; 38.2% in the experiment on OVCAR-3 ovarian; 57.9% in the experiment on HS 578T breast.

As for `COc1cc(-c2nc3cc(Cl)c(Cl)cc3[nH]2)ccc1OCC(=O)N=Nc1c(O)[nH]c2ccccc12`, the growth is -80.7% (active) in the experiment on SK-MEL-2 melanoma; -69.7% (active) in the experiment on SN12C renal; 93.5% in the experiment with UO-31 renal; -12% (active) with TK-10 renal; 20% in the experiment with ACHN renal; -46.8% (active) in the experiment on CAKI-1 renal. The growth with A498 renal is -45.9% (active); in the experiment on CCRF-CEM leukemia it was -44.8% (active); in the experiment with SR leukemia, -27.7% (active); in the experiment with RPMI-8226 leukemia, -45.2% (active); with OVCAR-8 ovarian, -59% (active); with OVCAR-5 ovarian it was -75% (active). For the same compound, the growth in the experiment on OVCAR-4 ovarian is -92.7% (active); in the experiment on SK-OV-3 ovarian it was -28.2% (active); in the experiment on IGROV1 ovarian it was -86.8% (active); in the experiment on OVCAR-3 ovarian, -98.1% (active); in the experiment with NCI/ADR-RES ovarian, 85.3%.
